Measured values taken from PMC7862700, “An all-to-all approach to the identification of sequence-specific readers for epigenetic DNA modifications on cytosine”.

How the values were obtained:
Assay in all cases: DAPPL (digital affinity profiling via proximity ligation, sequencing); 10 mM Tris-HCl pH 7.5, 50 mM NaCl, 1 mM DTT, 4% glycerol, room temperature, 30 min; GST-TFs on glutathione beads, 16-mer random dsDNA library, 0.1% formaldehyde crosslink after washing; high values mean tight binding
FLI1 = target: T1, FLI1 (Homo sapiens, UniProt Q01543 1-452); conditions: protein: recombinant; tags: N-terminal GST; dsDNA, one strand shown
T1 sequence: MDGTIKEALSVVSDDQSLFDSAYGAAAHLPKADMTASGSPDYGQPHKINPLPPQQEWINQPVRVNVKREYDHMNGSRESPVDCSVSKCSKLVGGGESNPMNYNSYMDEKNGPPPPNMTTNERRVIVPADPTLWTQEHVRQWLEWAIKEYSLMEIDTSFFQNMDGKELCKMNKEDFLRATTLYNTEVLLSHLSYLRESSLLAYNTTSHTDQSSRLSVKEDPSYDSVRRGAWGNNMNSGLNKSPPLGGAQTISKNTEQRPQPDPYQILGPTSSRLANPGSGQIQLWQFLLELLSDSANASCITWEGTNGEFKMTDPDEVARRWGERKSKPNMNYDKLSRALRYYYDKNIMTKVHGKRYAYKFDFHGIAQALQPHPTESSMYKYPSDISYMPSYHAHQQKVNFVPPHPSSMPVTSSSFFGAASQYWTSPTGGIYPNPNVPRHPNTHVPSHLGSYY
Outline: (§1)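 In yeast, human transcription factors were expressed with a GST fusion, then pulled down on glutathione beads and given DNA barcodes. Pooled with a tag-only sample, they were exposed to 200 nmole of a 16-mer random double-stranded DNA library (Tris/NaCl/DTT/glycerol buffer, room temperature, 30 min), washed, crosslinked with 0.1% formaldehyde, proximity-ligated using BsaI/T4 ligase for 1 h at 37 °C, PCR-amplified and read on an Illumina NextSeq500. Each hexamer's frequency of reads for a factor, divided by the matching frequency for the tag-only sample, gives the binding signal.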

ELK1 = target: T2, ELK1 (Homo sapiens, UniProt P19419 1-428); conditions: protein: recombinant; tags: N-terminal GST; dsDNA, one strand shown
T2 sequence: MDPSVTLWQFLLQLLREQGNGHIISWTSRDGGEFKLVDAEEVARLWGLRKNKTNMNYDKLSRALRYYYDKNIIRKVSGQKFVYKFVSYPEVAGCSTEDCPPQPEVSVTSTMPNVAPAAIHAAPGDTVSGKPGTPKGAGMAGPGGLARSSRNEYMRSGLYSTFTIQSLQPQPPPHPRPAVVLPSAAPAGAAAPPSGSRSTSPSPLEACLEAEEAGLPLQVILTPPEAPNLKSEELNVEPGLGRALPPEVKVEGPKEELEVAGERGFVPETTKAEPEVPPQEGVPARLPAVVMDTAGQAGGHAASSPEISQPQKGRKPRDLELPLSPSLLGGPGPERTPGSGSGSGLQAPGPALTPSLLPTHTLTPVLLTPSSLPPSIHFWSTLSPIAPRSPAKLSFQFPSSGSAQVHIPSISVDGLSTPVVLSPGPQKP
Outline: as §1

ELF1 = ELF1 (Homo sapiens, UniProt P32519 1-619); conditions: protein: recombinant; tags: N-terminal GST; dsDNA, one strand shown
Sequence of ELF1 (P32519 whole entry): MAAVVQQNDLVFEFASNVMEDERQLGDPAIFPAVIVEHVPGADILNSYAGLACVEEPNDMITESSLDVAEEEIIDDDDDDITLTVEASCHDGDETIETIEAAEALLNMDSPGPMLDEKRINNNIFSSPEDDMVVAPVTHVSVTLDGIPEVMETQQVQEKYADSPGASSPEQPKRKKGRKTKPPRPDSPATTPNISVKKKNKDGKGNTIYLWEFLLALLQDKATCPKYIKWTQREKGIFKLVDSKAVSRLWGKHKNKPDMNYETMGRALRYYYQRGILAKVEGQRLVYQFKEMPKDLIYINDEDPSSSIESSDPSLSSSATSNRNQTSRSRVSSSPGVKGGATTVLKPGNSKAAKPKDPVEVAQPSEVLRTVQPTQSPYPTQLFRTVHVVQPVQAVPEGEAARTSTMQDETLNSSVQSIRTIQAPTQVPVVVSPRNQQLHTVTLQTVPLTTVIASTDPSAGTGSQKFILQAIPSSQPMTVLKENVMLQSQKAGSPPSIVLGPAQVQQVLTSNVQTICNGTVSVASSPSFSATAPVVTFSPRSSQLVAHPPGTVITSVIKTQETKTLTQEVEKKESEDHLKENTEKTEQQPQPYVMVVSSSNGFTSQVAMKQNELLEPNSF
Outline: as §1

EHF = target: T3, EHF (Homo sapiens, UniProt Q9NZC4 1-300); conditions: protein: recombinant; tags: N-terminal GST; dsDNA, one strand shown
T3 sequence: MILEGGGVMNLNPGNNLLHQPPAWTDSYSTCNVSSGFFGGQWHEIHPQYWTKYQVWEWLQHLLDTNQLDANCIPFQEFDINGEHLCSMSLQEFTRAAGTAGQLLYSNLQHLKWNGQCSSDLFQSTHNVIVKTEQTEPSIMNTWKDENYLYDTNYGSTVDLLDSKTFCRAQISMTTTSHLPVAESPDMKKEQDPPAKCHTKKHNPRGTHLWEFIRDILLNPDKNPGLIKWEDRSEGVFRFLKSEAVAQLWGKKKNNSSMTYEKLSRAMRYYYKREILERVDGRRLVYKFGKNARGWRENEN
Outline: as §1

SPI1 = SPI1 (Homo sapiens, UniProt P17947 1-270); conditions: protein: recombinant; tags: N-terminal GST; dsDNA, one strand shown
Outline: as §1

SPIB = SPIB (Homo sapiens, UniProt Q01892 1-262); conditions: protein: recombinant; tags: N-terminal GST; dsDNA, one strand shown
Sequence of SPIB (Q01892 whole entry): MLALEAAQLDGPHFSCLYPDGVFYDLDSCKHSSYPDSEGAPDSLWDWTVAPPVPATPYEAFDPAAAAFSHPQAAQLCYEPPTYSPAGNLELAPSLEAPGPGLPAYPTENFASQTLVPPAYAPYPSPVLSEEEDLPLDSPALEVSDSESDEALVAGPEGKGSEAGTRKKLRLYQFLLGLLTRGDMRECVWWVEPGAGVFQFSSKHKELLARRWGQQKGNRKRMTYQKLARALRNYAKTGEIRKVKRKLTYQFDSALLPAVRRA
Outline: as §1

ELK3 = target: T4, ELK3 (Homo sapiens, UniProt P41970 1-407); conditions: protein: recombinant; tags: N-terminal GST; dsDNA, one strand shown
T4 sequence: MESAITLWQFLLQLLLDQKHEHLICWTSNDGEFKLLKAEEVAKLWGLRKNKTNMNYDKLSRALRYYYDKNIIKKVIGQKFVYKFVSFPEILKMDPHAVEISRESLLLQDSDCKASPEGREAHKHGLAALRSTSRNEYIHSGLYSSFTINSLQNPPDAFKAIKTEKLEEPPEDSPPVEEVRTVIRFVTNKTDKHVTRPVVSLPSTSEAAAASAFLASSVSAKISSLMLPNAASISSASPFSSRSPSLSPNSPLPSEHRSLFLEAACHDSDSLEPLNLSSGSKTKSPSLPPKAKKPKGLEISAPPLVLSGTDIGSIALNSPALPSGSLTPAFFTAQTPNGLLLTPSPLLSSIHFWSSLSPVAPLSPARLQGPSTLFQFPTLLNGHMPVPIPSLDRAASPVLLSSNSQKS
Outline: as §1

FEV = target: T5, FEV (Homo sapiens, UniProt Q99581 1-238); conditions: protein: recombinant; tags: N-terminal GST; dsDNA, one strand shown
T5 sequence: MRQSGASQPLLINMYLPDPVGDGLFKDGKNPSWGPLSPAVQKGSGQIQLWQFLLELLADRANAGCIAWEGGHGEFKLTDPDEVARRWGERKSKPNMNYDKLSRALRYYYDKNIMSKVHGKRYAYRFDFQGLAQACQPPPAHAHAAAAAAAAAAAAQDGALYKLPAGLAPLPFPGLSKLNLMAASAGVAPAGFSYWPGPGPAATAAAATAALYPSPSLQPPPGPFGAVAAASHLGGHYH
Outline: as §1

ETV5 = ETV5 (Homo sapiens, UniProt P41161 1-510); conditions: protein: recombinant; tags: N-terminal GST; dsDNA, one strand shown
Sequence of ETV5 (P41161 whole entry): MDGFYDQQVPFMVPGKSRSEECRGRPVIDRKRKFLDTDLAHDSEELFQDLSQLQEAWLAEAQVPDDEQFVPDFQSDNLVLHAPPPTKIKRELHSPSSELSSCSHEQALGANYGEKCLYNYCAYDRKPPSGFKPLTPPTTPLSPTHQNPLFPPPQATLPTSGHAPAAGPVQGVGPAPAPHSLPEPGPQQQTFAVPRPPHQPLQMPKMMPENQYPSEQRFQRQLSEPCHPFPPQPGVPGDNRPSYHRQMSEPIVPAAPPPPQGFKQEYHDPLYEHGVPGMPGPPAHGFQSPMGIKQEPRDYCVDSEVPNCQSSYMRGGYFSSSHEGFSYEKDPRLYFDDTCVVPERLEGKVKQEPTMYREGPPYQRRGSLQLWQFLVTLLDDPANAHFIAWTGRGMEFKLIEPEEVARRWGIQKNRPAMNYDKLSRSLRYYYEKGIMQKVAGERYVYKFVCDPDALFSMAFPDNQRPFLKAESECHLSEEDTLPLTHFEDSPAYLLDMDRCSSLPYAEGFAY
Outline: as §1

HSF1 = HSF1 (Homo sapiens, UniProt Q00613 1-529); conditions: protein: recombinant; tags: N-terminal GST; chain copies: 3; dsDNA, one strand shown
Sequence of HSF1 (Q00613 whole entry): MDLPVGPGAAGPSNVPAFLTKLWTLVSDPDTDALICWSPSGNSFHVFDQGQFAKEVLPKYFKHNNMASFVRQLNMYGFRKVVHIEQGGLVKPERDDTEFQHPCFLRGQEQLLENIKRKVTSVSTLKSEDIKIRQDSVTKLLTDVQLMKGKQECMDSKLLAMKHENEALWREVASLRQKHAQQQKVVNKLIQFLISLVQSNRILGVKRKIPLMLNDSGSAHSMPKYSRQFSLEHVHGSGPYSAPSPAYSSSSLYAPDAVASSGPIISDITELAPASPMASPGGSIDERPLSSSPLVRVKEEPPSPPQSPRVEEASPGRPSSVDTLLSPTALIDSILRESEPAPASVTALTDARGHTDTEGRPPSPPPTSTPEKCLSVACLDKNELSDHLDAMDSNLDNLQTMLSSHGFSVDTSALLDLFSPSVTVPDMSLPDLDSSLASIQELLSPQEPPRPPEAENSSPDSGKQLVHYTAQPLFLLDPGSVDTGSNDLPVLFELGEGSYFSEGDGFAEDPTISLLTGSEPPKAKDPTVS
Outline: as §1

ELF4 = ELF4 (Homo sapiens, UniProt Q99607 1-663); conditions: protein: recombinant; tags: N-terminal GST; dsDNA, one strand shown
Sequence of ELF4 (Q99607 whole entry): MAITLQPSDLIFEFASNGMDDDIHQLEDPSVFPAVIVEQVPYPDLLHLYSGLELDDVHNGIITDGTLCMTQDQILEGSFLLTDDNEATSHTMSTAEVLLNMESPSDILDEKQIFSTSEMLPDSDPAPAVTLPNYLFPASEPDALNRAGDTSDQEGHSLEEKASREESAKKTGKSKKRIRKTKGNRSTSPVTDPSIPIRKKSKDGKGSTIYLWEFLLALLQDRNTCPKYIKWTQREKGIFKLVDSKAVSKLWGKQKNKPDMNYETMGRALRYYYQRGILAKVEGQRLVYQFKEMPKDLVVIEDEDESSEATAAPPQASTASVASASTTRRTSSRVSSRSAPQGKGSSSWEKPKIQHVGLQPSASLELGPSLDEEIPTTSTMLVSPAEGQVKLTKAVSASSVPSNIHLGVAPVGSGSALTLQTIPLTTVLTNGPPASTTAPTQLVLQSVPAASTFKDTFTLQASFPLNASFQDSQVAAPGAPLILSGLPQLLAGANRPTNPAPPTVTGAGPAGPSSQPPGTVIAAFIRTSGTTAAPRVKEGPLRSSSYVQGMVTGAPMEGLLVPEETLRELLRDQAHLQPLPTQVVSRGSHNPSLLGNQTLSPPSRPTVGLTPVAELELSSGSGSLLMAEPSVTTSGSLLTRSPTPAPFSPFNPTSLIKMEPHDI
Outline: as §1

ELK4 = target: T6, ELK4 (Homo sapiens, UniProt P28324-2 1-405); conditions: protein: recombinant; tags: N-terminal GST; dsDNA, one strand shown
T6 sequence: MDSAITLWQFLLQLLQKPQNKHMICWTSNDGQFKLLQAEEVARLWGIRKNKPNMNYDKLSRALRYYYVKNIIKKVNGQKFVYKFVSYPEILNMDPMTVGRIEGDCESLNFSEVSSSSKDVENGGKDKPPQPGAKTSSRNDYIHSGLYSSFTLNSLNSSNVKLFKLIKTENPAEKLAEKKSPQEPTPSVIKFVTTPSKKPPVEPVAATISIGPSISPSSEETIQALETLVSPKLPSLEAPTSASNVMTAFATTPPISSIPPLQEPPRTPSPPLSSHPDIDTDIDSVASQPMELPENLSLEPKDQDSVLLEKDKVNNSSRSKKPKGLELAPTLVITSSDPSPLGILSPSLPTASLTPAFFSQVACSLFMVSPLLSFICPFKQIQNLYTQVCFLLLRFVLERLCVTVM
Outline: as §1

ELF3 = target: T7, ELF3 (Homo sapiens, UniProt P78545 1-371); conditions: protein: recombinant; tags: N-terminal GST; dsDNA, one strand shown
T7 sequence: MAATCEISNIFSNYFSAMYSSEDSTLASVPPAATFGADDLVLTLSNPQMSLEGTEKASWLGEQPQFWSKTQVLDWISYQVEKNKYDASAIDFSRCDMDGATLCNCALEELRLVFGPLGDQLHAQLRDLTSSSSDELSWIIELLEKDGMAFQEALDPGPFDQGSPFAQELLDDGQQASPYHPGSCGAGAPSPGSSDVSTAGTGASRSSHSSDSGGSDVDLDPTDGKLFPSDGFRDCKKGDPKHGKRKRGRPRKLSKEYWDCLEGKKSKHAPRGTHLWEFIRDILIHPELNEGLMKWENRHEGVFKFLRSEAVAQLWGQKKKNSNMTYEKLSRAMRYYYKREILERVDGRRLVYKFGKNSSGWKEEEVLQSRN
Outline: as §1

GABPA = target: T8, GABPA (Homo sapiens, UniProt Q06546 1-454); conditions: protein: recombinant; tags: N-terminal GST; dsDNA, one strand shown
T8 sequence: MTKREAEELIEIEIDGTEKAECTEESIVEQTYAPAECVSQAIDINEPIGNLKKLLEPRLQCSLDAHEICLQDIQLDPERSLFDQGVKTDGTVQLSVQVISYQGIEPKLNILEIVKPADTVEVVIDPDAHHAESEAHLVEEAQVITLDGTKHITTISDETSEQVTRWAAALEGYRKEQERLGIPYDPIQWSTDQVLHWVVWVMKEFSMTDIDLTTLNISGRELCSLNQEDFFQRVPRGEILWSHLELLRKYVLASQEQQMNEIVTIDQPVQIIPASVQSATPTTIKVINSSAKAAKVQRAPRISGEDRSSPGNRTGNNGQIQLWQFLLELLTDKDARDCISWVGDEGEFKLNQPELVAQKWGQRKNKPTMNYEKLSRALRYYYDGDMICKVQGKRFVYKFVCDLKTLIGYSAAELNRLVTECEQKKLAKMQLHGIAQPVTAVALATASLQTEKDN
Outline: as §1

ETV2 = target: T9, ETV2 (Homo sapiens, UniProt O00321 1-342); conditions: protein: recombinant; tags: N-terminal GST; dsDNA, one strand shown
T9 sequence: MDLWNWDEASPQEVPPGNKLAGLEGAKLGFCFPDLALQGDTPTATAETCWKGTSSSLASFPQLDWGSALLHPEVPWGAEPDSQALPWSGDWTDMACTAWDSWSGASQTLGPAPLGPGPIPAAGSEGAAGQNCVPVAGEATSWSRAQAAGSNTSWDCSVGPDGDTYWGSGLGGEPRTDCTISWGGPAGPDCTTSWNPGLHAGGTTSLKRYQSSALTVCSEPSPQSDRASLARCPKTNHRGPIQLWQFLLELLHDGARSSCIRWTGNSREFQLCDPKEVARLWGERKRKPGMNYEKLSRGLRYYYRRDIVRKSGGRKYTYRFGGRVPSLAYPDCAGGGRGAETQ
Outline: as §1

ETV1 = ETV1 (Homo sapiens, UniProt P50549 1-477); conditions: protein: recombinant; tags: N-terminal GST; dsDNA, one strand shown
Sequence of ETV1 (P50549 whole entry): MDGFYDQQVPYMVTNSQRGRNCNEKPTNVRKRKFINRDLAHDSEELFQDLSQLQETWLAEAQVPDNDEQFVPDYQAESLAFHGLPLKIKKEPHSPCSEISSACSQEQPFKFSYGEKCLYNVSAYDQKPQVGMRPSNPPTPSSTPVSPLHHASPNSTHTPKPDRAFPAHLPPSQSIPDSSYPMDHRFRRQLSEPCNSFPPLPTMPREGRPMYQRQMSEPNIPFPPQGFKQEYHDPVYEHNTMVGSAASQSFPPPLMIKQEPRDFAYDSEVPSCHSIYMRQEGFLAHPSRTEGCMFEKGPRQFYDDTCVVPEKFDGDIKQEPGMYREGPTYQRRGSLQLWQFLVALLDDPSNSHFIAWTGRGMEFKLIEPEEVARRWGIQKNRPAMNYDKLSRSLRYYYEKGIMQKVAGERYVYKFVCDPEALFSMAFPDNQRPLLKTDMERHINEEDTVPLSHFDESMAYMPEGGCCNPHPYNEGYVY
Outline: as §1

Sequence	binding signal (FLI1)	binding signal (ELK1)	binding signal (ELF1)	binding signal (EHF)	binding signal (SPI1)	binding signal (SPIB)	binding signal (ELK3)	binding signal (FEV)	binding signal (ETV5)	binding signal (HSF1)	binding signal (ELF4)	binding signal (ELK4)	binding signal (ELF3)	binding signal (GABPA)	binding signal (ETV2)	binding signal (ETV1)
ACATCG	1.03 fold enrichment (6-mer frequency, TF over GST control)	1.01 fold enrichment (6-mer frequency, TF over GST control)	1.06 fold enrichment (6-mer frequency, TF over GST control)	1.15 fold enrichment (6-mer frequency, TF over GST control)	1.03 fold enrichment (6-mer frequency, TF over GST control)	1.1 fold enrichment (6-mer frequency, TF over GST control)	1.09 fold enrichment (6-mer frequency, TF over GST control)	1.01 fold enrichment (6-mer frequency, TF over GST control)	1.04 fold enrichment (6-mer frequency, TF over GST control)	1.01 fold enrichment (6-mer frequency, TF over GST control)	1.09 fold enrichment (6-mer frequency, TF over GST control)	1.13 fold enrichment (6-mer frequency, TF over GST control)	1.04 fold enrichment (6-mer frequency, TF over GST control)	–	–	–
CGAGTT	1.16 fold enrichment (6-mer frequency, TF over GST control)	1.1 fold enrichment (6-mer frequency, TF over GST control)	1.16 fold enrichment (6-mer frequency, TF over GST control)	1.04 fold enrichment (6-mer frequency, TF over GST control)	1.09 fold enrichment (6-mer frequency, TF over GST control)	1.07 fold enrichment (6-mer frequency, TF over GST control)	1.14 fold enrichment (6-mer frequency, TF over GST control)	–	1.1 fold enrichment (6-mer frequency, TF over GST control)	1.07 fold enrichment (6-mer frequency, TF over GST control)	1.06 fold enrichment (6-mer frequency, TF over GST control)	1.1 fold enrichment (6-mer frequency, TF over GST control)	1.16 fold enrichment (6-mer frequency, TF over GST control)	1.02 fold enrichment (6-mer frequency, TF over GST control)	1.11 fold enrichment (6-mer frequency, TF over GST control)	1.04 fold enrichment (6-mer frequency, TF over GST control)
